# Assay results: PubChem BioAssay (NCATS)
# Some of the results follow. Where a call stands in place of a potency, no number is given. Records with an inconclusive call do not appear. Activity calls are given as the source filed them. Calls come from the whole dose curve; as a rule, active = well fitted inhibition curve with a large enough effect; inconclusive = small, poorly fitted or top-dose-only effect; inactive = flat fitted curve, though single readings scatter.
# Tested on: NanoLuc luciferase (engineered Oplophorus gracilirostris luciferase)
# Experiment: Biochemical coelenterazine-based NLuc counterscreen for small molecule modulators of PMP22 gene expression - Km assay (AID 1508639)
# Conditions: secreted NLuc enzyme, coelenterazine luminescence, Km conditions; series mostly up to 57.5 µM
# From the text: Assay Provider: Jim Inglese Ph.D. National Center for Advancing Translational Science, National Institutes of Health, Rockville, MD CMT is a heterogeneous group of neurological disorders that affect approximately 1 in 2,500 people. In particular, the most common form of CMT, CMT1A is genetically linked to the duplication of the PMP22 gene which leads to Schwann cell overexpression, thus manifesting itself as a typical case of dose-sensitive diseases. To identify small molecule compounds that can mediate the expression of PMP22 we developed a phenotypic assay screening strategy by utilizing genome editing techniques to construct Schwann cell lines containing novel reporter technology to monitor the transcriptional or translational regulation of PMP22. For high sensitivity we use a bioluminescent reporter system embedded in the 3' UTR of the PMP22 gene (S16(c9) Pmp22-F2sN) to identify compounds that inhibit gene expression. […] We can further discriminate the effect of all transcriptionally active molecules on PMP22 translation or stability with an assay that incorporates a short NLuc peptide (HiBiT) at the C-terminus of expressed PMP22 (S16(f8) PMP22-HiBiT) allowing alpha complementation and luminescence detection of membrane-associated PMP22 protein. These assays were screened against the NCATS Sytravon Library Collection. Miniaturization of these assays to 1536-well plate format for quantitative high throughput screening (qHTS) yielded rich data sets immediately from the qHTS assay (S16(c9) Pmp22-F2sN), when compared with data from a cell viability assay (Cell TiterGlo) to identify compounds that decreased the output signals through cellular toxicity to streamline the selection process of actives for subsequent characterization using the HiBiT assay (S16(f8) PMP22-HiBiT).
# Biochemical Coelenterazine-based solution NLuc assay (Km assay) PROTOCOL TABLE (format as described by Inglese J, Shamu CE and Guy RK. 2007) SEQUENCE No. (e.g., 1, 2, 3, etc.); PARAMETER (e.g., Cells, Incubation, Reagent, etc.); VALUE and DESCRIPTION. 1. Reagent. Add 2 uL substrate per well into Greiner 1536-well white/solid bottom high base, medium binding plates. 2. Compounds. Library compounds and controls added at 23nL per well, transferred by Pin Tool. 3. Incubation. Incubate plates 5 min at ambient temperature. 4. Reagent. Add 2uL NLuc enzyme solution per well of Greiner 1536-well plates. 5. Incubation. Incubate plates at room temperature for 10 min., protect from light. 6. Detector. FLuc luminescence measured using CCD-based camera (Viewlux). NOTES (numbers refer to Sequence numbers above; values are from representative experiments) 1. Freshly prepared 15 uM Coelenterazine, 0.3M Sodium Ascorbate, 0.005M NaCl and 0.1% TritonX in PBS pH7.4, filtered through […]. 4. Enzyme was obtained by filtering media of S16 cells expressing secreted NLuc (Inglese et al. 2014) grown to 80-90% confluency in DMEM High Glucose, No Phenol Red media + 10% heat inactivated FBS + 1% Pen/Strep supplemented media6. Luminescence Read (Fluc): Clear filter; Exposure = 10 sec, Gain = High, Speed = Slow, Binning = 2X 6. Luminescence Read (Nluc): Clear filter; Exposure = 1 sec, Gain = High, Speed = Slow, Binning = 2X REFERENCES: 1. Inglese J, Shamu CE and Guy RK, Reporting data from high throughput screening of small molecule libraries, Nature Chemical Biology, 2007, 3(8): 438-441. doi.org/10.1038/nchembio0807-438 2. Yasgar A, Shinn P, Jadhav A, Auld DS, Michael S, Zheng W, Austin CP, Inglese J and Simeonov A, Compound Management for Quantitative High-Throughput Screening. J. Assoc. Lab. Auto., 2008, 13: 79-89. doi: 10.1016/j.jala.2007.12.004 3. Inglese, J., Dranchak, P., Moran, J. J., Jang, S. W., Srinivasan, R., Santiago, Y., Zhang, L., Guha, R., Martinez, N., MacArthur, R., Cost, G. J., and Svaren, J. (2014) Genome editing-enabled HTS assays expand drug target pathways for Charcot-Marie-tooth disease, ACS Chem Biol 9, 2594-2602.
# Potency is the fitted concentration of half-maximal effect.
row,Structure (SMILES),Potency
1,COc1ccc(CCNC(=O)c2cc(=O)c3c(C)cc(C)cc3o2)cc1OC,0.273 µM (active)
2,Cc1ccc(CCNC(=O)C2CCN(c3nnc(-n4cccc4CNc4ccc(C)cc4)s3)CC2)cc1,inactive
3,COc1ccc(-c2onc(C)c2C)cc1S(=O)(=O)NCC1CCN(Cc2cccc(F)c2)CC1,inactive
4,CCC1CCCCN1CCCNC(=O)c1cc2c(Cl)nc3ccccc3c2s1 (stereo unspecified),inactive
5,CCOC(=O)c1c(C)[nH]c(CCC(=O)NCCCN2CCN(c3cccc(Cl)c3)CC2)c1C,inactive
6,CCC1=Nc2cc(C(=O)NCCCOC(C)C)ccc2Sc2ccc(C)cc21,inactive
7,Cc1ccc(OCCSc2nc3ccc(NC(=O)COc4ccc(C)cc4)cc3s2)cc1,inactive
8,Cc1cccc(Nc2cc(C)nc(-n3nc(C)cc3C)n2)c1,9.68 µM (active)
9,CCOC(=O)C1CCN(C(=O)CSc2c3c(nc4ccc(Cl)cc24)CCCC3)CC1,inactive
10,CCCS(=O)(=O)c1ncc(Cl)c(C(=O)Nc2scc(-c3ccccc3)c2C(=O)OCC)n1,inactive
11,Cc1cc(OCC(=O)NCC2(N(C)C)CCCCC2)cc(C)c1Cl,inactive
12,COc1cccc(NC(=O)CSC2=Nc3ccccc3C3=NC(CC(=O)NC4CCCCC4)C(=O)N23)c1 (stereo unspecified),inactive
13,CCOC(=O)c1c(C)[nH]c(CCC(=O)NCCCN2CCN(c3cc(C)ccc3C)CC2)c1C,inactive
14,Cc1nnc(SCC(=O)NCc2ccccc2Cl)c2nn(-c3ccccc3)c(C)c12,inactive
15,O=C(c1ccc2c(c1)N(Cc1ccc(F)cc1)C(=O)c1ccccc1S2(=O)=O)N1CCN(c2ccccn2)CC1,1.93 µM (active)
16,CC(=O)N1CCCc2cc(S(=O)(=O)N3CCCC(C(=O)N4CCN(c5cccc(Cl)c5)CC4)C3)ccc21 (stereo unspecified),inactive

row,Structure (SMILES),Potency
1,Cc1cc(F)ccc1NS(=O)(=O)c1ccc(-n2cccn2)cc1,13.7 µM (active)
2,CCc1ccc(C2CC(=O)c3c([nH]c(C(=O)OCc4ccc(C)cc4)c3C)C2)cc1 (stereo unspecified),inactive
3,O=C(c1ccc(C(F)(F)F)cc1)N1CCC(c2nc(-c3ccc(S(=O)(=O)N4CCCC4)cc3)no2)CC1,inactive
4,Cc1ccccc1CNC(=O)CSc1nnc(C)c2c(C)n(-c3ccccc3)nc12,inactive
5,CCOc1ccc(NC(=O)c2c(NC(=O)Cc3ccccc3)sc3c2CCC(C)C3)cc1 (stereo unspecified),17.2 µM (active)
6,CCCCOc1ccc(CN2C(=O)C(=O)c3cc(Br)cc(C)c32)cc1OC,inactive
7,CCCn1c2ccccc2c2cnn(CC(=O)NCC3CCN(Cc4ccc(C)cc4)CC3)c(=O)c21,inactive
8,CCOC(=O)c1ccc(NC(=O)CSc2nc3c([nH]c4ccccc43)c(=O)n2C)cc1,inactive
9,CCCn1c(=N)c(C(=O)NCc2ccccc2)cc2c(=O)n3cccc(C)c3nc21,inactive
10,CCOCCCNC(=O)c1c(NC(=O)c2nc(SC)ncc2Cl)sc2c1CCCC2,inactive
11,Cc1ccc(C)n1-c1nnc(N2CCC(C(=O)NCc3ccccc3Cl)CC2)s1,inactive
12,COc1ccccc1Nc1c2c(nc3ccc(NC(=O)/C=C/c4cc(OC)c(OC)c(OC)c4)cc13)CCCC2,1.93 µM (active)
13,O=C(NCCCN1CCN(c2cccc(Cl)c2)CC1)c1nnc(Cc2ccc(F)cc2Cl)o1,inactive
14,CC(C)(C)c1ccc(C(=O)NCC(c2ccco2)S(=O)(=O)c2ccc(F)cc2)cc1 (stereo unspecified),inactive
15,CCOC(=O)c1ccc(N2C(=O)c3n[nH]c(C)c3C2c2ccc(O)c(OC)c2)cc1 (stereo unspecified),19.3 µM (active)
